CYP2C9 activ = increases human cytochrome P450 2C9 activity; P11712; recombinant CYP2C9, luciferin-H conversion, luminescence; hits give high values; factor 1 = untreated enzyme, 0 = blocked; activation factor at 5 µM; 1.4% of 96,000 active; AID 1024;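 active = activation factor of 2 or more for CYP2C9 at a 5 µM dose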
Cav32 inh = inhibitors of human Cav3.2 T-type calcium channel; O95180; Cav3.2-expressing cells, Fluo-4 calcium fluorescence FDSS; hits give low values; B-score at 10 µM; 4% of 100,000 active; AID 449739;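 active = single-dose well whose peak fluorescence ratio is a statistical outlier from its plate by either plate-standardised score or position-corrected B-score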
Target sequence (O95180 whole entry, looked up): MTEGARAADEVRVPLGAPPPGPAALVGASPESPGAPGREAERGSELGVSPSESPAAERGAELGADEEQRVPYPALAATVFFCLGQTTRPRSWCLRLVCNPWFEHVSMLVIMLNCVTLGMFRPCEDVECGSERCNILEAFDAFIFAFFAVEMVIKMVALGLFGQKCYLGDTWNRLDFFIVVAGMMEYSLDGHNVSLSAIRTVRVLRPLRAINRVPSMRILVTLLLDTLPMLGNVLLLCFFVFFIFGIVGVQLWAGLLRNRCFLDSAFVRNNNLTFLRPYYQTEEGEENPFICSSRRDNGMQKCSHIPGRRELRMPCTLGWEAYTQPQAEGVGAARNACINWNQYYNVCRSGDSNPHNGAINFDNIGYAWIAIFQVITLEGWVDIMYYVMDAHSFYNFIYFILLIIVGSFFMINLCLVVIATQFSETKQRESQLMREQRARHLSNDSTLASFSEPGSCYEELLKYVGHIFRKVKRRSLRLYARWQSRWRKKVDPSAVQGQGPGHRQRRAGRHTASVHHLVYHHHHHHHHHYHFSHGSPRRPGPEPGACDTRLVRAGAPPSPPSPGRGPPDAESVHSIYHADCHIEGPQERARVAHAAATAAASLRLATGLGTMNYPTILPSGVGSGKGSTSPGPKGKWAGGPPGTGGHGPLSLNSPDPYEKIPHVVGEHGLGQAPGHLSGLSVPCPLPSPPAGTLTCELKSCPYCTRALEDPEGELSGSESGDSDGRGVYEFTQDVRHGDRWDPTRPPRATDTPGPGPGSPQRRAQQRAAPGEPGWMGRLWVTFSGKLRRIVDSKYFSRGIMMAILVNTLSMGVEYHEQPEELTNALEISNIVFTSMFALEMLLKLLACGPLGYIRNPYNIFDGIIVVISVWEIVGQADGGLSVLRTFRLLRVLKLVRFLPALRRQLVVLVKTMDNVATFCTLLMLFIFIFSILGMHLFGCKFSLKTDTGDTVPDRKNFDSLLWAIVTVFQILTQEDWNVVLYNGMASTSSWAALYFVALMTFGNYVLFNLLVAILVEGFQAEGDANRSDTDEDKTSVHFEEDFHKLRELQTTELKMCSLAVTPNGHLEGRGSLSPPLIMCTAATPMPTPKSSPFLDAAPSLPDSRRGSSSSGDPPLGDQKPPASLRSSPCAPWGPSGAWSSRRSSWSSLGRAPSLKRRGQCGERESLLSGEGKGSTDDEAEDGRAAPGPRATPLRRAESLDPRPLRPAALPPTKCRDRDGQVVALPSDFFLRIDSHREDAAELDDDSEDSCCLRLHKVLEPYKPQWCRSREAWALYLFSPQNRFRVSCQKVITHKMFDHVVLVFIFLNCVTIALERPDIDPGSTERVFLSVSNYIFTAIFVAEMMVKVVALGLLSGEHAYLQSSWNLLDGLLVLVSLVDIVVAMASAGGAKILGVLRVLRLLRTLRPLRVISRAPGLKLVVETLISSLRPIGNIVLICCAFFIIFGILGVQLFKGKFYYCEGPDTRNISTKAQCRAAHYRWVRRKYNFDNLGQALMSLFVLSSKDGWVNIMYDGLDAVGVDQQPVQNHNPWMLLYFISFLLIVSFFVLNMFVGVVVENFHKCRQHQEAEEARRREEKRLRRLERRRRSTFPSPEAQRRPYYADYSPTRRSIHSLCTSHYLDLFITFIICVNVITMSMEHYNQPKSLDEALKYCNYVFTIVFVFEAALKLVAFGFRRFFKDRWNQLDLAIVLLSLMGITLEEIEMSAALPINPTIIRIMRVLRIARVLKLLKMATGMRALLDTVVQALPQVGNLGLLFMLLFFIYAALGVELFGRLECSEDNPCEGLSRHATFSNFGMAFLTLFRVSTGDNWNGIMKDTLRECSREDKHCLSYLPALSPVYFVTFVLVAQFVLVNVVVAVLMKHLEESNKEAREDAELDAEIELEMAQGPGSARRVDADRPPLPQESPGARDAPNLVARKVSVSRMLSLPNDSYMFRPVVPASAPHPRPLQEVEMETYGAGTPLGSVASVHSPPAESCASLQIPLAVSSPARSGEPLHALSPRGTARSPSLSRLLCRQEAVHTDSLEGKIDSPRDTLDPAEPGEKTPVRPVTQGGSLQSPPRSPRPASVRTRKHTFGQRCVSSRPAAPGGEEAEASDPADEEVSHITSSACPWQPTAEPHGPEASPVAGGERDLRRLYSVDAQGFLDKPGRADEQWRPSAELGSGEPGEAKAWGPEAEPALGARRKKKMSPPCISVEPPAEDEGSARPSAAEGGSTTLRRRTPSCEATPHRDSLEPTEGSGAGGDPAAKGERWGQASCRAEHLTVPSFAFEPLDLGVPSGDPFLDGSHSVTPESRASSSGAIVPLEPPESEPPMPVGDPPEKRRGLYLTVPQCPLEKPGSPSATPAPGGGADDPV
CYP2C19 inh = human CYP2C19 inhibition; P33261; CYP2C19 Supersomes, luciferin-H EGE luminescence, 30 min; inhibition, % at 5 µM; 21% of 96,000 active; AID 778;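 active = CYP2C19 inhibition above a set limit at 5 µM in the primary screen, cut at about 50% in these data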
CYP2C19 act = increases human CYP2C19 enzyme activity; activation factor at 5 µM; recombinant CYP2C19, luciferin-H EGE luminescence; hits give high values; 0 = fully inhibited enzyme, 1 = untreated enzyme; P33261; 96,000 tested, under 10 active;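 active = activation factor of at least 2 at 5 µM in the primary screen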
CYP2C9 inhib = inhibitors of human CYP2C9; P11712; CYP2C9 Supersomes, luciferin-H conversion, luminescence; inhibition, % at 5 µM; 20% of 96,000 active; AID 777;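 active = blocking of liver enzyme CYP2C9 beyond about 50% at 5 µM, limit read from the data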
Hits are given with their value; – = inactive; · = no result shown. Sampled rows, rich in hits. Any-hit rate of the full collection: about 27%.

SMILES	CYP2C9 activ	Cav32 inh	CYP2C19 inh	CYP2C19 act	CYP2C9 inhib
Cc1cc(=O)oc(C)c1C(=O)N[C@@H]1CCCCNC1=O	–	–	–	–	–
CCC(C(=O)c1ccccc1)N(C(=O)c1ccccc1Cl)N1C(=O)C2C3C=CC(C3)C2C1=O (stereo not drawn)	–	·	–	–	–
CCOC(=O)CSc1nnc(CNc2cccc(Cl)c2)n1C	·	–	·	·	·
CCCc1cc(=O)oc2cc(OCC(=O)OC)cc(OCC(=O)OC)c12	–	–	–	–	61.4
COc1cc(OC)c(NC(=O)CCNC(=O)Cn2cnc3ccccc3c2=O)cc1Cl	–	–	–	–	–
Cc1ccc(-c2nnc(SCC#CCOC(=O)c3ccco3)o2)cc1	–	–	89	–	89
Nc1cc(OC(=O)c2cccs2)nn1S(=O)(=O)c1ccc(F)cc1	–	–	–	–	93
O=C1C(=O)N(CCCN2CCOCC2)C(c2cccs2)/C1=C(/O)c1ccc2c(c1)OCO2 (stereo not drawn)	·	–	·	·	·
Cc1ccccc1-c1nc(CS(=O)CC(=O)NCCCN(C)c2ccccc2)c(C)o1 (stereo not drawn)	–	–	–	–	–
COC(=O)c1ccc(NC(=O)Cc2ccccc2)cc1	–	–	83	–	70
C=CCNC(=O)C1=NOC(CNC(=O)c2c(-c3ccccc3Cl)noc2C)C1 (stereo not drawn)	–	·	–	–	–
Cc1ccc(C)c(N(C(=O)CS(=O)CC(=O)Nc2ccc3c(c2)OCO3)C(C)C(=O)NC2CCCC2)c1 (stereo not drawn)	·	–	·	·	·
O=C(CN1C(=O)CCSc2ccccc21)Nc1cccc(F)c1	–	–	78	–	67
COc1ccc(NC(=O)CSc2nc(N)c3cc4c(nc3n2)CCCC4)c(OC)c1	–	–	–	–	81
COc1cccc(C(c2nnnn2Cc2ccco2)N2CCN(c3cccc(C)c3C)CC2)c1OC (stereo not drawn)	–	-6.93	55.5	–	70.0
Cn1c(-c2cccc(OCc3ccccc3)c2)nc2c1c(=O)[nH]c(=O)n2Cc1ccccc1	–	–	–	–	54
CS(=O)(=O)N(CC(=O)Nc1ccc2c(c1)OCO2)c1ccc(Cl)cc1	–	–	88.4	–	89.9
COC(=O)c1c(NC(=O)CCCC(=O)O)sc2c1CCC2	–	–	–	–	–
CCC(C)/C=C/C1=CC2=C(Cl)C(=O)C3(C)OC(=O)C(C(=O)C(C)C(C)O)C3C2=CO1 (stereo not drawn)	·	–	·	·	·
COc1ccc(CN(Cc2cccnc2)S(=O)(=O)c2ccc(-n3cnnn3)c(C)c2)cc1OC	–	–	80	–	94
CCOc1ccc(CCNC(=O)C2CC(=O)N(C3CCCC3)C2)cc1OCC (stereo not drawn)	–	–	–	–	–
O=C(CCCO)c1ccc2c(c1)OCCO2	–	–	–	–	–
Cc1cc2c(cc1C)CSC(c1ccccc1OC(=O)C(C)C)SC2	–	–	–	–	–
CCOC(=O)C1CCCN(C(=O)c2cc3c(C)nc4ccccc4c3o2)C1 (stereo not drawn)	–	–	–	–	–
c1ccc(Oc2ccc(-c3ccnc4nc(N5CCN(c6ccccc6)CC5)nn34)cc2)cc1	–	–	–	–	58.7
SMILES	CYP2C9 activ	Cav32 inh	CYP2C19 inh	CYP2C19 act	CYP2C9 inhib
Cc1ccc(C(=O)NNC(=S)NC(=O)COc2ccccc2)cc1	–	-5.19	–	–	78.2
CCOC(=O)C1C(=O)CC(C)(O)C(C(=O)OCC)C1c1cccc(OC)c1 (stereo not drawn)	–	–	–	–	–
O=C1COc2ccc(C(=O)CSc3nnc(-c4cccs4)n3Cc3ccccc3)cc2N1	–	–	52	–	63
COc1ccc(OC)c2c(C)cc(N3CCN(C(=O)c4ccc(F)cc4)CC3)nc12	–	–	–	–	–
Cc1ccc(C)c(NC(=O)CSc2nnc(-c3ccncc3)n2N)c1	–	–	60	–	92
COc1ccc(C(CNC(=O)c2cc(C)oc2C)N2CCOCC2)cc1 (stereo not drawn)	–	–	60	–	–
COc1cc(C2C(C#N)=C(N)OC3=C2C(=O)CC(C)(C)C3)c([N+](=O)[O-])cc1OC (stereo not drawn)	–	·	–	–	–
CC(C)OC(=O)[C@H]1[C@H](c2ccc(Cl)cc2)[C@@](C#N)(C(N)=O)[C@@H]2C=CC(C(N)=O)=CN21	–	–	–	–	–
Cc1ccc(C2OCC3(CO)COC(c4ccc(C)cc4)N23)cc1 (stereo not drawn)	–	–	71.9	–	–
Cc1nn(C)c(Oc2ccccc2)c1CCNS(=O)(=O)c1ccccc1	–	–	92	–	–
Cc1ccccc1Cn1cc(NC(=O)CSc2nc3c(c(C(F)(F)F)n2)CCc2ccccc2-3)cn1	–	–	–	–	81
COC(=O)[C@@H](NC(=O)NC1CCCc2ccccc21)C(C)C (stereo partly drawn)	–	–	–	–	–
O=C1Nc2cc(Cl)c(Cl)cc2N(O)N1c1ccc(Cl)c(Cl)c1	–	–	–	–	54
Cc1c(C(=O)N2CCc3ccccc3C2)sc2nc(-c3ccccc3)cn12	–	–	58.8	–	53.0
O=S(=O)(c1ccccc1)C1(S(=O)(=O)c2ccccc2)CCCC1	–	·	97.8	–	57.8
COc1cccc(NC(=O)CC2C(=O)NC3CCCCC3N2C(=O)c2ccc(F)cc2)c1 (stereo not drawn)	–	–	–	–	–
CC(C)NC(=O)c1ccc(COCC(F)(F)C(F)F)cc1	–	–	83.5	–	–
Cc1onc(-c2ccccc2)c1C(=O)NCc1ccc2c(c1)OCO2	–	–	91.6	–	57.2
CCOC(=O)CN(C)C(=O)C1CCCN1C(=O)OC(C)(C)C (stereo not drawn)	·	–	·	·	·
CCCc1cc(N2CCCC(C(=O)NCC)C2)n2ncnc2n1 (stereo not drawn)	–	–	–	–	–
CC1Cc2nc(SCC(=O)NC3CCCCC3)n(C)c(=O)c2S1 (stereo not drawn)	–	–	–	–	–
CS(=O)(=O)N(Cc1ccccc1)c1ccccc1C(=O)Nc1ccccc1C(=O)NCc1ccco1	–	–	89	–	84
Cc1cc(-c2ccco2)n(CC(=O)NCc2ccccc2)n1	–	–	75	–	–
CCn1c(=N)n(CC(=O)C23CC4CC(CC(C4)C2)C3)c2ccccc21	–	–	–	–	–
CC12CC(NC(=O)N1c1cccc(C(=O)N3CCN(c4ccccc4F)CC3)c1)c1ccccc1O2 (stereo not drawn)	–	-4.6	–	–	79
SMILES	CYP2C9 activ	Cav32 inh	CYP2C19 inh	CYP2C19 act	CYP2C9 inhib
O=C(Nc1cccc(-c2nc3ccccc3[nH]2)c1)c1cccc(NC(=O)c2ccco2)c1	–	–	54	–	70
C=CCn1c(N)c(C(=O)Nc2ccc(C)cc2)sc1=S	–	–	–	–	–
COc1cccc(Nc2ncccc2C(=O)Nc2ccccc2)c1	–	–	–	–	–
CC(=O)Oc1ccc(-c2nc(-c3cccnc3)no2)cc1	–	–	95	–	86
Cc1ccc(S(=O)(=O)NCCC(=O)Nc2ccc3c(c2)OCO3)cc1	–	–	84	–	95
Cc1cccc(C(=O)NC(=S)Nc2ccc(S(=O)(=O)N3CCCCC3)cc2)c1	–	–	–	–	–
Cc1[nH]c2ccccc2c1CCO	–	–	–	–	–
Cc1ccc(CCNC(=O)C2CCCN(S(=O)(=O)c3cnc[nH]3)C2)cc1 (stereo not drawn)	–	–	87.1	–	77.7

Screening data from PubChem BioAssay.
